These results are taken from PubChem BioAssay.

A short description of experiment [1]: inhibitors of TNFa-induced NFkB p65 translocation, primary screen, imaging, HUVEC, MLSMR starter and 10KST1 sets (AID 438;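 active = inhibition above 20% together with a positive visual image hit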;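 note: compound added about 3h40 before a 20 min TNFalpha stimulation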;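 for inhibition: signal is the nuclear over cytoplasmic p65 intensity ratio per well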). Particulars: HUVEC TNFa-induced p65 nuclear translocation; cell count: measured here: nuclei count (cytotoxicity indicator), at 2.08 µM; inhibition: at 2 µM, stronger effect = higher value, 0% TNFa-plus-vehicle, 100% no-TNFa wells.
Experiment [2] can be described thus: reduction of polyQ htt aggregates in cells – imaging, exon1htt(103Q)mCFP cells, high-content imaging, primary screen (AID 483;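 active = visual image review flags a hit and inhibition of aggregation exceeds 20%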;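 note: compound exposure lasted 3 days before fixation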;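 for nuclei count: percent of the per-plate median nuclei count of sample wells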). Particulars: exon1htt(103Q)mCFP cell line, aggregate imaging, at 2 µM; inhibition of aggregation: stronger effect = higher value; nuclei count: measured here: cell count, toxicity.
Experiment [3] in a line: endothelial E-selectin expression blockers – imaging, HUVEC, immunofluorescence, MLSMR starter and 10KST1 sets, primary screen (AID 487;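 active = visually confirmed hit in the image check and inhibition above 20%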;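 for inhibition: signal is fraction of cell area covered by stained E-selectin grains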;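 for nuclei count: 100% = median nuclei count of all wells on the same plate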). Particulars: HUVEC TNFalpha-induced E-selectin immunofluorescence imaging, at 2 µM; inhibition: stronger effect = higher value; nuclei count: measured here: cell number, toxicity.
Experiment [4] has as its target Voltage-gated potassium channel subunit beta-2 (Rattus norvegicus) (UniProt P62483). In words: inhibitors of rat Kvbeta2 reductase activity – biochemical, NADPH fluorescence, primary screen (AID 622;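 active = fluorescence slope higher than the sample average by over 3 SD, cut at about -0.22 in these data, passing the limit was not always enough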;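 note: slope of raw intensity against log time taken from 70 to 1610 s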). Conditions: recombinant KvBeta, 4-cyanobenzaldehyde reduction, at 10 µM, stronger effect = higher value.
Experiment [5] shares this target. In words: enhancers of rat Kvbeta2 NADPH turnover – biochemical, NADPH fluorescence, primary screen (AID 623;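 active = NADPH fluorescence slope more negative than the mean of all samples by about 3 SD, 99.7% confidence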;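 note: fluorescence intensity change per second fitted from 20 to 320 s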). Conditions: Recombinant KvBeta, NADPH fluorescence decrease slope, 10 min; at 10 µM; stronger effect = lower value.
The target in experiment [6] is Alpha-2C adrenergic receptor (Homo sapiens) (UniProt P18825). Kind of experiment: compounds altering alpha2C-coupled GIRK flux – cell-based, HEK293 alpha2C/GIRK1/2, thallium flux, primary screen (AID 624).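 Note: slope of fluorescence ratio to pre-addition baseline per second over 15 to 24 s.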 Particulars: thallium flux BTC fluorescence, at 10 µM, actives lie on both sides.
Experiment [7] in a line: blockers of RIG-like receptor reporter activation – cell-based, Sendai virus stimulus, luciferase, 10K MLSCN set, TLR/RLR signaling modifier project, primary screen (AID 602276;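 active = inhibition at or above 50% at 10 µM; inactive = inhibition below 50%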;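 note: firefly luciferase from ISG56 promoter only with Renilla not read in this screen; 0% = Sendai virus plus DMSO and 100% = medium plus DMSO without virus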). Particulars: HEK293 RL24 IRF3 luciferase reporter, at 10 µM, stronger effect = higher value. (Reporter assays use an easily measured gene product as a stand-in for the process of interest.)
Experiment [8] can be described thus: TLR3 IRF3 reporter activation blockers – cell-based, poly I:C stimulus, luciferase, 10K MLSCN set, primary screen (AID 602277;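 active = inhibition of the reporter signal at or above 50%; inactive = inhibition below 50%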). Conditions: HEK293-TLR3 RL24 IRF3 luciferase reporter, at 10 µM, stronger effect = higher value.

Calls of active or inactive are those of the source.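 Rule for the calls, unless noted: active = fluorescence slope after compound addition differing from the mean of all screened samples at 99.7% confidence, in either direction; inactive = the rest.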

Chain of Alpha-2C adrenergic receptor (Homo sapiens) (P18825 whole entry, looked up): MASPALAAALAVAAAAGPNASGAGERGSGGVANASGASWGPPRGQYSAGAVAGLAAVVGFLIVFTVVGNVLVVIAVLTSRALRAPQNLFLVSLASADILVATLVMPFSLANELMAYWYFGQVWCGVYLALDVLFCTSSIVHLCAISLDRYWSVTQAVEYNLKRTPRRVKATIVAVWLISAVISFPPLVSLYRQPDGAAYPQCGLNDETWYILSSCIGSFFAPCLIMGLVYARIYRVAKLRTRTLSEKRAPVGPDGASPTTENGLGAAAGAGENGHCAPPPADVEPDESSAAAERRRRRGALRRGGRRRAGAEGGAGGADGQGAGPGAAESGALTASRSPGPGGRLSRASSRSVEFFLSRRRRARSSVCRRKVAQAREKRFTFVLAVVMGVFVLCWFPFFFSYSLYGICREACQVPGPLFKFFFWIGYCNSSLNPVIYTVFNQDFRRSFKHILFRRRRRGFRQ
Chain of Voltage-gated potassium channel subunit beta-2 (Rattus norvegicus) (P62483 whole entry, looked up): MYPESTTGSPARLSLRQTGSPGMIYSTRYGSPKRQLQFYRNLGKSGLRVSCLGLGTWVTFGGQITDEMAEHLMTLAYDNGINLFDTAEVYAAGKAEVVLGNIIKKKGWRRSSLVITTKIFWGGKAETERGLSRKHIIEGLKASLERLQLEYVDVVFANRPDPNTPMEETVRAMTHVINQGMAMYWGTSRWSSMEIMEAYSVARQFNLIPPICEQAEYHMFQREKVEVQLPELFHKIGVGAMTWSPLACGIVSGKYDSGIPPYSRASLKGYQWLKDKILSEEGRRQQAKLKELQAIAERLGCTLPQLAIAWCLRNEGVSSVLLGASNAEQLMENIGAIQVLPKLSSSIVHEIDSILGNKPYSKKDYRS

For the compound `COc1ccccc1N1CCN(C(=O)c2ccc(S(=O)(=O)N3CCCCCC3)cc2)CC1`, in experiment [1], the cell count worked out at 604. The inhibition in experiment [1] is -13% (inactive); in experiment [3], -59.2% (inactive); in experiment [7], -1.31% (inactive); in experiment [8], -1.9% (inactive). In addition, the inhibition of aggregation in experiment [2] is -9.1% (inactive). In addition, the nuclei count in experiment [2] is 89.6%; in experiment [3], 89.3%. For the same compound, the fluorescence slope in experiment [4] was -0.606 (inactive). For the same compound, the NADPH fluorescence slope in experiment [5] is -2.1e-05 (inactive). The slope in experiment [6] was 0.0031 (inactive).

For `Cc1cccc(N2CCN(C(=O)c3cc4ccccc4oc3=O)CC2)c1C`, the cell count in experiment [1] is 712. For the same compound, the inhibition is -2.8% (inactive) in experiment [1], -22.9% (inactive) in experiment [3], -10.3% (inactive) in experiment [7] and -10.8% (inactive) in experiment [8]. Moreover, the inhibition of aggregation in experiment [2] was -28.9% (inactive). Also, the nuclei count in experiment [2] worked out at 93.7%; in experiment [3], 117%. In experiment [4], the fluorescence slope was -0.565 (inactive). For the same compound, in experiment [5], the NADPH fluorescence slope is -2.1e-05 (inactive). Further, in experiment [6], the slope is 0.00624 (inactive).

Regarding `CC1=C(C(=O)Nc2ccccc2)C(c2ccco2)C(C#N)=C(SCC(=O)Nc2cccc(C)c2C)N1` (centres undefined), the cell count in experiment [1] was 625. Besides, the inhibition in experiment [1] was 15.7% (inactive); in experiment [3], -16.6% (inactive); in experiment [7], 9.65% (inactive); in experiment [8] it was 21.2% (inactive). Besides, the inhibition of aggregation in experiment [2] was 16% (inactive). Also, the nuclei count in experiment [2] worked out at 89.5%; in experiment [3], 129%. Moreover, the fluorescence slope in experiment [4] is -0.412 (inactive). Further, the NADPH fluorescence slope in experiment [5] was -1.1e-05 (inactive). Further, in experiment [6], the slope was 0.00681 (inactive).

As to `Cn1c(=O)cc(OCCCC(=O)Nc2ccc3c(c2)OCCO3)c2ccccc21`, the cell count in experiment [1] is 361. The inhibition in experiment [1] was -3.3% (inactive); in experiment [3], -8.1% (inactive); in experiment [7], -5.46% (inactive); in experiment [8], -1.3% (inactive). In addition, the inhibition of aggregation in experiment [2] is -4.7% (inactive). Further, the nuclei count in experiment [2] was 101%; in experiment [3], 113%. The fluorescence slope in experiment [4] was -0.511 (inactive). Also, in experiment [5], the NADPH fluorescence slope was -1.4e-05 (inactive). The slope in experiment [6] was 0.00629 (inactive).

As for `CN(C)c1oc(-c2ccccc2F)nc1C#N`, the cell count in experiment [1] is 576. For the same compound, the inhibition in experiment [1] was 5.5% (inactive); in experiment [3] it was -56.7% (inactive); in experiment [7], -3.37% (inactive); in experiment [8] it was -12.5% (inactive). Also, in experiment [2], the inhibition of aggregation was 10.1% (inactive). For the same compound, the nuclei count in experiment [2] was 104%; in experiment [3], 111%. For the same compound, the fluorescence slope in experiment [4] is -0.355 (inactive). For the same compound, the NADPH fluorescence slope in experiment [5] is -1.3e-05 (inactive). Besides, the slope in experiment [6] was 0.00727 (inactive).

In the case of `C=CCn1c(=O)c2ccccc2n2c(SCC(=O)Nc3cc(C)on3)nnc12`, in experiment [1], the cell count was determined as 469. Besides, the inhibition in experiment [1] is -22.4% (inactive); in experiment [3] it was -50.6% (inactive); in experiment [7] it was 3.33% (inactive); in experiment [8], 5.94% (inactive). Besides, the inhibition of aggregation in experiment [2] was -23.3% (inactive). Further, the nuclei count in experiment [2] stood at 113%; in experiment [3], 153%. Moreover, the fluorescence slope in experiment [4] is -0.605 (inactive). In experiment [5], the NADPH fluorescence slope is -4.3e-05 (inactive). Further, in experiment [6], the slope is 0.00622 (inactive).

Consider `CCCCN(C(=O)c1ccc(Cl)cc1)C1CC2CCC(C1)N2C` (centres undefined), for which, in experiment [1], the cell count worked out at 588. The inhibition in experiment [1] is 6.5% (inactive); in experiment [3] it was -93.1% (inactive); in experiment [7], -6.18% (inactive); in experiment [8], 35.3% (inactive). The inhibition of aggregation in experiment [2] was 5.4% (inactive). For the same compound, the figures for the nuclei count in experiment [2] and in experiment [3] were 114% and 116%, respectively. For the same compound, the fluorescence slope in experiment [4] was -0.561 (inactive). Besides, the NADPH fluorescence slope in experiment [5] is -6.5e-05 (inactive). Moreover, in experiment [6], the slope was 0.0056 (inactive).

On to `Cc1cc(C)cc(C(=O)N2CCC(C(N)=O)CC2)c1`, for which the cell count in experiment [1] is 706. For the same compound, the inhibition in experiment [1] was -3.5% (inactive); in experiment [3], -54.3% (inactive); in experiment [7] it was 13.6% (inactive); in experiment [8] it was 20.8% (inactive). For the same compound, the inhibition of aggregation in experiment [2] was -33.2% (inactive). Moreover, the nuclei count stood at 109% in experiment [2] and 122% in experiment [3]. Besides, the fluorescence slope in experiment [4] is -0.297 (inactive). In experiment [5], the NADPH fluorescence slope was -4.1e-05 (inactive). In experiment [6], the slope was 0.00604 (inactive).

For the compound `COc1ccc(C2C(C(=O)c3sc(C)nc3C)=C(O)C(=O)N2CCN(C)C)cc1OC` (centres undefined), the cell count in experiment [1] worked out at 539. Further, the inhibition is 13.4% (inactive) in experiment [1], 10.8% (inactive) in experiment [3], -1.16% (inactive) in experiment [7] and 4.66% (inactive) in experiment [8]. The inhibition of aggregation in experiment [2] is -5.5% (inactive). The nuclei count in experiment [2] worked out at 96.8%; in experiment [3], 103%. Also, the fluorescence slope in experiment [4] is -0.6 (inactive). For the same compound, the NADPH fluorescence slope in experiment [5] was -7.9e-05 (inactive). Besides, the slope in experiment [6] is 0.0037 (inactive).

On to `CCOC(=O)C(C)Sc1nnc(Cc2cc(=O)[nH]c(=O)[nH]2)n1-c1ccc(Cl)cc1` (centres undefined), for which the cell count in experiment [1] was found to be 817. Moreover, the inhibition is -6.8% (inactive) in experiment [1], -37.1% (inactive) in experiment [3], 15.5% (inactive) in experiment [7] and 12% (inactive) in experiment [8]. Further, the inhibition of aggregation in experiment [2] is 4.6% (inactive). In addition, the nuclei count worked out at 107% in experiment [2] and 99.1% in experiment [3]. Moreover, the fluorescence slope in experiment [4] is -0.615 (inactive). The NADPH fluorescence slope in experiment [5] is 5.1e-06 (inactive). The slope in experiment [6] was 0.00534 (inactive).

`Cc1cc(NC(=O)Cc2cn3ccsc3n2)n(-c2ccccc2)n1`: the cell count in experiment [1] was 823. Also, the inhibition in experiment [1] is -16.9% (inactive); in experiment [3] it was -23.9% (inactive); in experiment [7], 5.91% (inactive); in experiment [8], 5.15% (inactive). Moreover, the inhibition of aggregation in experiment [2] is -16.8% (inactive). Moreover, the nuclei count was 104% in experiment [2] and 106% in experiment [3]. Besides, the fluorescence slope in experiment [4] was -0.308 (inactive). The NADPH fluorescence slope in experiment [5] is -1.7e-07 (inactive). Moreover, the slope in experiment [6] is 0.00558 (inactive).

Regarding `CCC1(NC(C)=O)CC2CC1CC2NC(C)=O` (centres undefined), in experiment [1], the cell count was 340. For the same compound, the inhibition in experiment [1] was -1.4% (inactive); in experiment [3] it was -37.4% (inactive); in experiment [7], 1.63% (inactive); in experiment [8], 3.3% (inactive). Also, the inhibition of aggregation in experiment [2] is -4.3% (inactive). Further, the nuclei count in experiment [2] was found to be 100%; in experiment [3] it was 103%. Further, the fluorescence slope in experiment [4] was -0.614 (inactive). Moreover, the NADPH fluorescence slope in experiment [5] was -1.3e-05 (inactive). Moreover, the slope in experiment [6] was 0.00321 (inactive).

Regarding `CC(=O)OCCNc1cc(N2CCN(C)CC2)c2noc3c2c1C(=O)c1ccccc1-3`, the cell count in experiment [1] was 746. Further, the inhibition in experiment [1] is 1.6% (inactive); in experiment [3], -15.4% (inactive); in experiment [7], 27.6% (inactive); in experiment [8], 21.4% (inactive). In addition, the inhibition of aggregation in experiment [2] was -43.5% (inactive). Also, the nuclei count in experiment [2] was 114%; in experiment [3] it was 111%. Besides, in experiment [4], the fluorescence slope was -0.58 (inactive). In addition, the NADPH fluorescence slope in experiment [5] is -2.8e-05 (inactive). For the same compound, the slope in experiment [6] was 0.00388 (inactive).

With `COc1ccccc1NCN1C(=O)CCC1=O`, the cell count in experiment [1] amounted to 710. Further, the inhibition was 5.4% (inactive) in experiment [1], -32.2% (inactive) in experiment [3], 13.3% (inactive) in experiment [7] and 26.9% (inactive) in experiment [8]. The inhibition of aggregation in experiment [2] is -0.4% (inactive). Besides, the nuclei count in experiment [2] worked out at 97.3%; in experiment [3], 104%. In addition, in experiment [4], the fluorescence slope is -0.551 (inactive). The NADPH fluorescence slope in experiment [5] is -2.5e-05 (inactive). For the same compound, the slope in experiment [6] is 0.00722 (inactive).

Broadly, the inhibition is the drop in the measured response relative to a control, in per cent.
